Our source for the inhibition values is PubChem BioAssay AID652154 (Broad Institute, 2013).

Screen size: about 360,000 compounds; about 4,200 (1.2%) were called active.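 How the source made its calls: active means mean replicate inhibition at least 60% with every replicate also reaching 60%; inconclusive means only one of the two criteria is met; inactive means mean below 60% and not all replicates reaching 60%.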 Only a selection was taken, and actives are over-represented in it overall.

As usually defined, the inhibition is the change of the read-out against control, counted positive when it falls.

A short description of this experiment: PAX8 transcriptional activity inhibition in RMG-I – RMG-I cells, luciferase, single concentration, primary screen (AID 652154).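 Further: luciferase light reporting Pax8 driven TPO promoter activity; plate controls were median of neutral control wells for no effect and mitoxantrone controls for full effect.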 The following applies: RMG-I TPO-luciferase reporter, SteadyGlo, 24 h; at 12.6 µM; hits give high values. Background: Reporter assays use an easily measured gene product as a stand-in for the process of interest.
Consider `CN(C)C(=O)c1cccc(-c2ccc([C@H]3[C@H](CO)N4C(=O)CN(C(=O)C5CCCCC5)C[C@@H]34)cc2)c1`, for which the inhibition was -1.57% (inactive).
Take `Cc1cc(OC(=O)NCCc2ccc(F)cc2)ccc1F`: the inhibition was -1.24% (inactive).
With `CO[C@H]1O[C@H](CO)[C@@H](OC(=O)Nc2ccccc2-c2ccccc2)[C@H](OC(=O)Nc2ccccc2)[C@H]1OC(=O)Nc1ccccc1`, the inhibition was 80% (active).
On to `C[C@H](CO)N1C[C@H](C)[C@H](CN(C)C(=O)Nc2ccc3c(c2)OCO3)Oc2cc(C#Cc3ccncc3)ccc2S1(=O)=O`, for which the inhibition is 72.2% (active).
The same measure for `NS(=O)(=O)c1ccc(CCNC(=O)CN2C(=O)c3ccccc3S2(=O)=O)cc1`: 0.854% (inactive); for `O=C1/C(=C\c2ccc([N+](=O)[O-])cc2)CS(=O)(=O)C/C1=C/c1ccc([N+](=O)[O-])cc1`: 122% (active).
The same measure for `COc1ccccc1C#Cc1ccc([C@@H]2[C@H](CO)N3CCCCN(C(=O)C4CCCC4)C[C@@H]23)cc1`: -8.82% (inactive); for `CCOCc1nnc(NC(=O)CCS(=O)(=O)Cc2ccccc2)s1`: 50.3% (inactive); for `C[C@H]1CN([C@@H](C)CO)C(=O)Cc2cc(NC(=O)Nc3ccc(F)cc3)ccc2O[C@H]1CN(C)C(=O)Nc1ccc(C(F)(F)F)cc1`: 59.7% (inactive).
The same measure for `CCCc1cn(CC[C@@H]2CC[C@@H](NC(=O)C3CC3)[C@H](CO)O2)nn1`: -17.8% (inactive); for `CC(C)NC(=O)Nc1ccc2c(c1)C(=O)N([C@@H](C)CO)C[C@@H](C)[C@H](CN(C)Cc1ccc(Cl)c(Cl)c1)OCCCC[C@H](C)O2`: 38% (inactive).
Take `O=C(CN1C(=O)c2ccccc2S1(=O)=O)N1CCc2ccccc21`: the inhibition was 90.5% (active).
With `Cc1cccc(NC(=O)C2CCN(S(=O)(=O)c3cccc4cccnc34)CC2)c1`, the inhibition was 11.9% (inactive).
For `C[C@H](CO)N1C[C@H](C)[C@@H](CN(C)C(=O)c2cnccn2)Oc2ncc(-c3ccccc3F)cc2C1=O`, the inhibition is 2.74% (inactive).
Turning to `CNC[C@H]1OCCCC[C@@H](C)Oc2ccc(NC(=O)c3ccncc3)cc2C(=O)N([C@H](C)CO)C[C@H]1C`, the inhibition was -8.2% (inactive).
The same measure for `Cc1noc(C)c1S(=O)(=O)Nc1ccc2c(c1)C(=O)N([C@H](C)CO)C[C@@H](C)[C@@H](CN(C)Cc1ccccc1)OCCCC[C@@H](C)O2`: 15.9% (inactive).
The same measure for `CCOC(=O)C1CCN(S(=O)(=O)c2ccc3c(c2)N(C(C)=O)CCO3)CC1`: 8.01% (inactive).
Regarding `COc1ccccc1-c1ccc2c(c1)O[C@H](CN(C)C(=O)c1cccnc1)[C@@H](C)CN([C@H](C)CO)S2(=O)=O`, the inhibition was 15% (inactive).
For `CN1CCN(C(=O)C[C@H]2C[C@@H]3c4cc(NS(=O)(=O)c5ccc(F)cc5)ccc4O[C@@H]3[C@@H](CO)O2)CC1` the value was -4.63% (inactive); for `O=C(Cc1c[nH]c2ccccc12)N/N=C/c1cccc(F)c1`, 73.6% (active); for `CC(=O)c1ccc(S(=O)(=O)N2CCC3(CC2)OCCO3)cc1`, -17.6% (inactive).
The same measure for `CC(=O)c1ccc(S(=O)(=O)N2CCN(C(=O)/C=C/c3ccc4ccccc4n3)CC2)cc1`: 79.4% (active).
The same measure for `CC(=O)c1ccc(S(=O)(=O)N2CCC(Oc3ccc(-n4cnnn4)cc3)CC2)cc1`: -37.6% (inactive); for `COc1ccc(S(=O)(=O)Nc2ccc3c(c2)C(=O)N([C@H](C)CO)C[C@H](C)[C@H](CN(C)S(=O)(=O)c2ccc(Cl)cc2)O3)cc1`: -6.19% (inactive); for `CC(C)C#Cc1ccc2c(c1)O[C@@H](CN(C)Cc1ccncc1)[C@@H](C)CN([C@@H](C)CO)S2(=O)=O`: -12.5% (inactive).
For the compound `COc1ccc(-c2ccc([C@@H]3[C@@H](CO)N4C(=O)CN(Cc5ccccc5)C[C@@H]34)cc2)cc1`, the inhibition was -17% (inactive).
On to `COc1ccc([Si](C)(C)[C@@H]2[C@@H](CCO)O[C@]3(C(=O)N(Cc4cccc(N5CCCCC5=O)c4)c4ccccc43)[C@H]2C)cc1`, for which the inhibition was 3.33% (inactive).
For `COc1ccc([Si](C)(C)[C@@H]2[C@@H](CCO)O[C@]3(C(=O)N(Cc4ccccc4)c4ccc(N5CCC5=O)cc43)[C@H]2C)cc1` the value was 101% (active); for `O=C(CC1CC1)N1[C@@H]2CN(S(=O)(=O)c3ccccc3F)c3ccccc3[C@@H]2[C@@H]1CO`, -3.48% (inactive); for `O=C(C1=C[C@@H](c2ccccc2)C[C@@H](OCCCCO)O1)N1CCN(Cc2ccccc2)CC1`, 2.95% (inactive).
For `COc1cc(C2CC(=O)Oc3cc(OC)c(OC)c(OC)c32)cc(OC)c1OC` (stereo not drawn) the value was -2.9% (inactive); for `COc1cc(C(=O)CCc2ccc3c(c2)OCO3)cc(OC)c1OC`, -6.52% (inactive); for `COc1cc(C2c3cc4c(cc3C(O)C3COC(=O)C23)OCO4)cc(OC)c1OC` (stereo not drawn), 77.3% (active).
In the case of `Cc1ccccc1S(=O)(=O)N1[C@@H]2CNC[C@H]1C2c1ccc(-c2cccnc2)cc1` (stereo partly drawn), the inhibition is 19.3% (inactive).
For `CC(C)c1cc(C(=O)NC2CCCCCC2)c2ccccc2n1` the value was -9.13% (inactive).
The same measure for `CC(C)C(C)NC(=O)COc1nc2ccccc2nc1N(C)C1CCCCC1` (stereo not drawn): 0.996% (inactive); for `CN(c1ccc2nc3ccccc3c(=O)n2n1)C1CCCCC1`: 86% (active); for `O=C(COc1ccc(-n2cnnn2)cc1)Nc1ccccc1Cl`: -3.21% (inactive).
Consider `C[C@@H]1CCCCO[C@@H](CN(C)C(=O)CCC(F)(F)F)[C@@H](C)CN([C@H](C)CO)C(=O)c2cc(NC(=O)Nc3ccccc3)ccc2O1`, for which the inhibition was -44.3% (inactive).
Consider `C=CCC[C@@H](Cc1ccc(F)cc1)C(=O)OC[C@@H](C)NC(=O)[C@H](CC=C)CC(=O)N(CCO)Cc1ccccc1`, for which the inhibition is 31.4% (inactive).
The same measure for `CCNC(=O)[C@H]1[C@H](CO)[C@H]2Cn3c(ccc(-c4ccc(OC)cc4)c3=O)[C@H]2N1Cc1ccccc1`: 21.7% (inactive); for `Cc1ccc(-c2cn3cc(C)ccc3n2)cc1`: 91.9% (active).
The same measure for `O=S(=O)(c1ccccc1)N1C[C@@H]2[C@H](c3ccccc31)[C@H](CO)N2Cc1ccccn1`: 19.7% (inactive).
Turning to `C[C@H]1CN([C@@H](C)CO)C(=O)c2ccccc2-c2ccccc2CO[C@H]1CN(C)S(=O)(=O)c1ccccc1C#N`, the inhibition was -18.2% (inactive).
For `O=C(Nc1ccccn1)C1CCN(S(=O)(=O)c2ccccc2)CC1`, the inhibition is -150% (inactive).
For `CN(C)C(=O)c1ccc(-c2ccc(C3[C@@H]4CN(C(=O)Nc5ccccc5)C[C@H]3N4)cc2)cc1` (stereo partly drawn) the value was 5.13% (inactive); for `C[C@H]1CN([C@@H](C)CO)S(=O)(=O)c2ccc(C#Cc3ccncc3)cc2O[C@@H]1CN(C)C(=O)Nc1ccc2c(c1)OCO2`, 101% (active).
For `CC=Cc1ccc2n(c1=O)C[C@H]1[C@H](CO)[C@@H](C(=O)N3CCCCC3)N(Cc3ccccn3)[C@@H]21` (mixture of isomers) the value was 0.555% (inactive).
